Shh pathway inh: blocks Sonic Hedgehog signaling. Shh-LIGHT2 Gli-luciferase reporter, 30 h. inhibition, % (test concentration not listed). actives 2.1% (n = 22,000). AID 2313;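 active = mean inhibition across valid replicates above about 65%, limit read from the data; inconclusive = mean under the limit, yet half or more replicates past it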;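 note: pathway switched on by Shh-conditioned medium diluted 1 in 25 in low serum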
MITF inh: MITF inhibition; TRPM1 promoter luciferase, luminescence, 24 h; inhibition, % (concentration not given with the values); actives 0.28% (n = 37,000); AID 2240; in the data active = inhibition above about 85%; inconclusive = no clear call, values can overlap the other calls; inactive = below about 68%;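 note: human melanocyte line stably carrying TRPM1 promoter luciferase reporter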
NOMO-1 viab: STK33 inhibitor candidate reducing NOMO-1 cell viability | NOMO-1 AML viability, CellTiter-Glo luminescence, 72 h | inhibition, % (no concentration beside the values) | actives 7.5% (n = 37,000) | AID 2330; in the data active = inhibition above about 80%; inconclusive = no clear call, values can overlap the other calls
Active calls of the source: *; ? = inconclusive; · = no result shown. Only some compounds are listed: those with a hit (about 7.9% of all), similar ones and a draw of the others.

SMILES	Shh pathway inh	MITF inh	NOMO-1 viab
Nc1nc(CSc2ccccn2)nc(Nc2ccccc2)n1	·	-72	19
COc1ccc(S(=O)(=O)Nc2ccc3c(c2)C(=O)N([C@H](C)CO)C[C@@H](C)[C@H](CN(C)Cc2ccc(Cl)c(Cl)c2)O3)cc1	·	4	50
CC(C)=CCC/C(C)=C/CC/C(C)=C/Cc1c(C)cc(O)cc1O	-27	7	39
O=C(/C=C/c1c[nH]c2ccccc12)N1CCCCC1	·	-25	52
CN(C)/C=C/C(=O)c1sc(SCc2ccc(Cl)cc2)c2c1CC(C)(C)CC2=O	12	-1	113*
C[C@H](CO)N1C[C@H](C)[C@H](CN(C)Cc2ccc(Cl)c(Cl)c2)Oc2c(NC(=O)c3ccc(-c4nccs4)cc3)cccc2C1=O	-8	66	108*
C[C@@H]1CN([C@H](C)CO)C(=O)Cc2cc(NS(=O)(=O)c3ccc(F)cc3)ccc2O[C@H]1CN(C)CC1CC1	-50	0	18
C[C@H](CO)N1C[C@H](C)[C@H](CN(C)C(=O)Nc2ccc(C(F)(F)F)cc2)Oc2c(NC(=O)C3CCCCC3)cccc2C1=O	-14	43	95*
O=C(CSc1nnc(-c2ccco2)n1-c1cccc2ccccc12)Nc1ccc(C(=O)O)cc1	·	2	6
O=C(NCc1ccco1)c1cc2nc(-c3cccs3)cc(C(F)(F)Cl)n2n1	·	14	1
COc1ccc(C(=O)Nc2ccc(C)c(C)c2)cc1	-253	48	23
Cc1sc(NC(=O)COc2ccc3c(C)cc(=O)oc3c2)c(C#N)c1C	·	1	11
CN(CC(=O)Nc1ccc([N+](=O)[O-])cc1)S(=O)(=O)c1cc(Cl)ccc1Cl	·	11	17
Cc1cc(C)c2c(c1C(=O)Nc1cccc(C(F)(F)F)c1)CC(C)(C)C2=O	86*	60	75
C[C@H](CO)N1C[C@H](C)[C@H](CN(C)Cc2ccc(Cl)c(Cl)c2)Oc2c(NC(=O)C3CCCCC3)cccc2C1=O	10	25	92*
COc1ccc(CN(C)C[C@H]2Oc3c(NC(=O)Nc4ccc(C(F)(F)F)cc4)cccc3C(=O)N([C@H](C)CO)C[C@H]2C)cc1	13	-6	95*
Cc1ccc(S(=O)(=O)Nc2ccc3c(c2)C(=O)N([C@H](C)CO)C[C@H](C)[C@@H](CN(C)Cc2ccc(C(F)(F)F)cc2)OCCCC[C@@H](C)O3)cc1	·	47	112*
C[C@@H]1CN([C@H](C)CO)C(=O)Cc2cc(NC(=O)CCCCCC(=O)Nc3ccccc3N)ccc2O[C@H]1CN(C)C	·	-2	13
C[C@@H]1CN([C@H](C)CO)C(=O)c2cccc(NC(=O)c3nc4ccccc4s3)c2O[C@H]1CN(C)Cc1ccc2c(c1)OCO2	-18	41	98*
C[C@@H]1CN([C@@H](C)CO)C(=O)Cc2cc(NC(=O)C3CCCCC3)ccc2O[C@@H]1CN(C)Cc1ccc(Cl)c(Cl)c1	·	37	123*
COc1ccc(S(=O)(=O)Nc2ccc3c(c2)CC(=O)N([C@H](C)CO)C[C@H](C)[C@H](CN(C)Cc2ccc(Cl)c(Cl)c2)O3)cc1	·	-10	98*
O=c1cc(-c2ccccc2)oc2cc(O)ccc12	-18	-56	-7
CCn1c(SCC(=O)Nc2cc(Cl)cc(Cl)c2)nnc1-c1cccs1	·	14	-17
N#CCCN(CC1COc2ccccc2O1)C(=O)c1ccccc1 (stereo not given)	·	-12	27
CSc1ncc(Cl)c(C(=O)Nc2sc3c(c2C(=O)NCc2ccco2)CCC3)n1	·	23	11
SMILES	Shh pathway inh	MITF inh	NOMO-1 viab
C[C@@H]1CN([C@H](C)CO)C(=O)c2cccc(NC(=O)C3CCCCC3)c2O[C@H]1CN(C)S(=O)(=O)c1ccc(F)cc1	6	0	16
CC1OC(OC2C(C(=O)O)OC(O[C@H]3CC[C@@]4(C)C(CC[C@]5(C)C4CC=C4C6CC(C)(C)CC[C@]6(C(=O)OC6OC(CO)C(O)C(O)C6O)CC[C@]45C)C3(C)C)C(O)C2O)C(OC2OCC(O)C(O)C2O)C(O)C1O (stereo not given in full)	1	-71	1
COc1ccc(OC)c(S(=O)(=O)Nc2ccc(O)c3ccccc23)c1	·	70	127*
O=C(CN1CC(=O)Oc2ccccc21)OCC(=O)c1ccccc1	28	31	103*
CC(C)NC(=O)N(C)C[C@H]1Oc2ccc(NS(=O)(=O)c3ccc(F)cc3)cc2CC(=O)N([C@@H](C)CO)C[C@@H]1C	-10	-6	13
CCOc1ccccc1CNc1nc2nc3c(c(=O)n2[nH]1)CCC3	·	7	27
Cc1noc(C)c1S(=O)(=O)Nc1ccc2c(c1)CC(=O)N([C@H](C)CO)C[C@@H](C)[C@H](CN(C)Cc1ccc(Cl)c(Cl)c1)O2	15	-7	97*
C[C@@H]1O[C@@H](O[C@H]2[C@@H]3C=CO[C@@H](O[C@@H]4O[C@H](CO)[C@@H](O)[C@H](O)[C@H]4O)[C@@H]3[C@@]3(CO)O[C@@H]23)[C@H](O)[C@H](O)[C@H]1OC(=O)/C=C/c1ccccc1	-3	·	·
C[C@H](CO)N1C[C@H](C)[C@@H](CN(C)Cc2ccc(C(=O)Nc3ccccc3N)cc2)Oc2c(NS(=O)(=O)c3ccc(Cl)cc3)cccc2C1=O	·	8	51
C[C@@H]1CN([C@H](C)CO)C(=O)c2cc(NC(=O)Nc3ccc(C(F)(F)F)cc3)ccc2O[C@H]1CN(C)C(=O)Nc1ccc(F)cc1	·	11	35
Cc1ccc(-n2c(SCC(N)=O)nnc2-c2cccs2)cc1	·	4	-10
CCCCOc1cc(C(=O)NCCN(CC)CC)c2ccccc2n1	0	-10	-9
C[C@@H]1CN([C@H](C)CO)C(=O)c2cc(NS(=O)(=O)c3ccc(Cl)cc3)ccc2O[C@@H]1CN(C)Cc1ccc(-c2ccccc2)cc1	·	26	109*
O=C(CSc1n[nH]c(-c2ccc(Cl)cc2Cl)n1)Nc1ccc(I)cc1	·	-14	26
COc1cc(S(=O)(=O)NCc2ccccn2)ccc1Br	·	-8	-15
C[C@@H]1CN([C@H](C)CO)C(=O)Cc2cc(NS(=O)(=O)c3ccccc3)ccc2O[C@@H]1CN(C)CC1CCCCC1	30	-6	45
O=C(O)CC(C(=O)Nc1cc(C(F)(F)F)cc(C(F)(F)F)c1)C1=CCCCC1 (stereo not given)	-37	0	16
C[C@@H]1CN([C@@H](C)CO)C(=O)c2cc(NC(=O)C3CC3)ccc2O[C@H]1CN(C)S(=O)(=O)c1ccc(Cl)cc1	67*	-11	-1
C[C@@H]1CN([C@@H](C)CO)C(=O)c2cccc(NC(=O)NC3CCCCC3)c2O[C@@H]1CN(C)S(C)(=O)=O	4	-11	-12
Oc1c(C(Nc2ccccn2)c2c(F)cccc2Cl)cc(Cl)c2cccnc12 (stereo not given)	·	67	108*
CC(C)(C)c1ccc(C(=O)NCCNc2ccccc2[N+](=O)[O-])cc1	·	-67	33

Compound activity (PubChem BioAssay)
